Reference: PubChem BioAssay
Calls of active or inactive are those of the source.

Legend:
[1] = system: PRMT1 (protein arginine N-methyltransferase 1); assay: small molecules binding arginine methyltransferase PRMT1 – biochemical, small-molecule microarray, 635 nm fluorescence, primary screen (AID 1088); settings: higher = more signal;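 note: binding of Prmt1 protein to compounds spotted on small-molecule microarray slides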
[2] = growth effects on S. cerevisiae YJM789 – YJM789 clinical isolate, OD600, 24 h, basal, primary screen (AID 1089); settings: higher = more signal, called active from +8 up or from −8 down;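 note: growth of clinical yeast isolate S. cerevisiae YJM 789 seeded 1000 cells per well; test concentration not given here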
[3] = S. pombe growth modifiers, basal conditions – strain 972, OD600, 24 h, no modulator, primary screen (AID 1090);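 note: basal condition with compound alone and no growth modifier present; test concentration not given here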; settings: S. pombe 972 growth, higher = more signal, called active from +8 up or from −8 down
[4] = budding yeast growth modifiers under rapamycin – strain BY4716, OD600, 96 h, primary screen (AID 1091); note: test concentration not given here; settings: S. cerevisiae BY4716 + rapamycin, higher = more signal, called active from +8 up or from −8 down
[5] = biological target: Torsin-1A-interacting protein 2 (Homo sapiens) (UniProt Q8NFQ8); assay: small molecules binding lysate-expressed LULL1 – cell lysate, human LULL1 lysate, 635/667 nm fluorescence, primary screen (AID 1092); settings: small-molecule microarray, hLULL1 lysate binding, 635 nm fluorescence; higher = more signal;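 note: probe is lysate of COS7 cells overexpressing human LULL1; score merges per-feature 667 nm fluorescence with signal-to-noise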
Sequence of Torsin-1A-interacting protein 2 (Homo sapiens) (Q8NFQ8 whole entry, looked up): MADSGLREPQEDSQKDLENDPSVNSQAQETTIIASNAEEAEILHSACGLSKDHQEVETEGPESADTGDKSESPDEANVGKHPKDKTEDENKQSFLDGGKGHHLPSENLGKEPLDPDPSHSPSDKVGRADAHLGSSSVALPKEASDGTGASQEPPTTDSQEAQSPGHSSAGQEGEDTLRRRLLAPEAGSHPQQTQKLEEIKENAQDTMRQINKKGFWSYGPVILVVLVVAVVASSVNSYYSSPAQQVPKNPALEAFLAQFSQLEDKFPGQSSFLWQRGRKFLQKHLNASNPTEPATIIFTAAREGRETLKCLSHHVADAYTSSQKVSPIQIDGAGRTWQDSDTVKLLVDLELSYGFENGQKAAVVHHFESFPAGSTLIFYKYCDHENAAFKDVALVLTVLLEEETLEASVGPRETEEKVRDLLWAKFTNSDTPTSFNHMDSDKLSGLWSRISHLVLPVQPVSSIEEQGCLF

[6] = optical density change of DRC41 E. coli – strain DRC41, OD650, 24 h, E. coli filamentation project, primary screen (AID 1093);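 note: MC1000 strain lacking acrAB efflux and sulA so SOS filamentation is blocked; test concentration not given here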; settings: E. coli DRC41 growth, higher = more signal, called active from +8 up or from −8 down
[7] = probe aLefty2 binding to arrayed compounds – biochemical, biotinylated probe, 635/667 nm fluorescence, primary screen (AID 1094); settings: small-molecule microarray, higher = more signal;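 note: score merges spot fluorescence near 667 nm with spot signal-to-noise ratio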
[8] = system: Noggin (protein binding on small-molecule microarray); assay: small molecules binding Noggin protein – biochemical, 635/667 nm fluorescence, primary screen (AID 1095); settings: 635 nm fluorescence, higher = more signal;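 note: score merges 667 nm feature fluorescence with signal to noise over triplicate slides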
[9] = biological target: Neurogenic locus notch homolog protein 3 (Homo sapiens) (UniProt Q9UM47); assay: small molecules binding NOTCH3 protein – biochemical, 635/667 nm fluorescence, primary screen (AID 1096); settings: small-molecule microarray, 635 nm fluorescence, higher = more signal
Sequence of Neurogenic locus notch homolog protein 3 (Homo sapiens) (Q9UM47 whole entry, looked up): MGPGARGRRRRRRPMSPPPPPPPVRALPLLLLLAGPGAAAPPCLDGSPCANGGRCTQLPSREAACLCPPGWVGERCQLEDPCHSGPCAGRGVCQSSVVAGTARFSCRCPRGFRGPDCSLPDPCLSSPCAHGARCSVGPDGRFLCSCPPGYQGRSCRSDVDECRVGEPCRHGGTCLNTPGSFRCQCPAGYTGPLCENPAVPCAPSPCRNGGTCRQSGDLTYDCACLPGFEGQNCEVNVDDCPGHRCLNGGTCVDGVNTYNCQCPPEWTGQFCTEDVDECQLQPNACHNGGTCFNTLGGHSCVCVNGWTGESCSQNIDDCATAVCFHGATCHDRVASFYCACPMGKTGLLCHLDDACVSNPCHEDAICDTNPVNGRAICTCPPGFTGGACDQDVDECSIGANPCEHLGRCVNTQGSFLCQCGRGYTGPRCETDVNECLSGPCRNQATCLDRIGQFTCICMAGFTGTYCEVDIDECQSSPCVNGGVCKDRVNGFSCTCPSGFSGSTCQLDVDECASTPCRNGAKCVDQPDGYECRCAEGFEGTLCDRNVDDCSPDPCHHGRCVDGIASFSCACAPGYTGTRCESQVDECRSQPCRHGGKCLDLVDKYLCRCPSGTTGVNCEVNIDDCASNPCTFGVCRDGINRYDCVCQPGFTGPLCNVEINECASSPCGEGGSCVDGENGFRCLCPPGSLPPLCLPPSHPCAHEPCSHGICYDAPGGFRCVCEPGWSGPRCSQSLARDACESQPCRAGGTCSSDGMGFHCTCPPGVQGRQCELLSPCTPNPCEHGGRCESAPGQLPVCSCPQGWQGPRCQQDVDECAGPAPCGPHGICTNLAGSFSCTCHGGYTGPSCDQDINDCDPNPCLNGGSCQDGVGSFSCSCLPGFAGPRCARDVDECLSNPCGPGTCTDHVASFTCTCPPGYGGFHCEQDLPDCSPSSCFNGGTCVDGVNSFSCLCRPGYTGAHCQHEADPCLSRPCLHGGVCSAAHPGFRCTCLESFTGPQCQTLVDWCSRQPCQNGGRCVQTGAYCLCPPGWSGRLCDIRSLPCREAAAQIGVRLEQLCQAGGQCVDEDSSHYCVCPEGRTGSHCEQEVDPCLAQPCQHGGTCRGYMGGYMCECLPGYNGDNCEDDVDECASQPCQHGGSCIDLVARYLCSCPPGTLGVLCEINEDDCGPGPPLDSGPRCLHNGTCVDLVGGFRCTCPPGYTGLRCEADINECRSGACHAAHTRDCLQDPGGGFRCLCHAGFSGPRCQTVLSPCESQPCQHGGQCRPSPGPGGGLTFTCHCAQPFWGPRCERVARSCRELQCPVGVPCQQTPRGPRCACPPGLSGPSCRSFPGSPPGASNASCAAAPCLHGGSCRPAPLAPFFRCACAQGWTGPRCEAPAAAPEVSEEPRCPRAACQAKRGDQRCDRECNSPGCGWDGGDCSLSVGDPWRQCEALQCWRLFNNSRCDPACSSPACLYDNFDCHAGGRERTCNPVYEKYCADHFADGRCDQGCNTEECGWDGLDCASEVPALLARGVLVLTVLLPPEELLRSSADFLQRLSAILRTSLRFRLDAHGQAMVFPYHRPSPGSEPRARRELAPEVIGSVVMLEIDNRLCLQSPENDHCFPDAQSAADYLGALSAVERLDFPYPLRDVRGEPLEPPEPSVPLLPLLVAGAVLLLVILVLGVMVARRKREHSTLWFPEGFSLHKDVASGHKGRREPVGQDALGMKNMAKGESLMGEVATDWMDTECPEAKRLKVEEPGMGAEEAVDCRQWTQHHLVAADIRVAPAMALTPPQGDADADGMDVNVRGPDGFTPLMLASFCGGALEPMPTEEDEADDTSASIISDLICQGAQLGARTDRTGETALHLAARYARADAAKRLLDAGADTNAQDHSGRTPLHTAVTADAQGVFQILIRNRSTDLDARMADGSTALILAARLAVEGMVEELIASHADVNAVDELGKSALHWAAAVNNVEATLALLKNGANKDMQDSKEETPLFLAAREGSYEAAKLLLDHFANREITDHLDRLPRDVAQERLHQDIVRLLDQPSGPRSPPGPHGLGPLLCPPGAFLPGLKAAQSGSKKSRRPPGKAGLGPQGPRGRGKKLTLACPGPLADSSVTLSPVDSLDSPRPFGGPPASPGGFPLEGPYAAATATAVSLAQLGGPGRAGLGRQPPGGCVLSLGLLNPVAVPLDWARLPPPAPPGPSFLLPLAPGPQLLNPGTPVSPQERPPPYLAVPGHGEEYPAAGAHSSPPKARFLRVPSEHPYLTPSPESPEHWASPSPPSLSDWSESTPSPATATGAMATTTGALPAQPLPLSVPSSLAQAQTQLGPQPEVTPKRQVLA

[10] = probe aEGFR binding to arrayed compounds – biochemical, biotinylated probe, 635/667 nm fluorescence, primary screen (AID 1097); settings: small-molecule microarray, higher = more signal;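 note: probe is a biotinylated anti-EGFR antibody binding compounds printed on slides; score combines fluorescence near 667 nm and signal to noise of each spot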
[11] = system: Plasmodium falciparum Sir2 (PF13_0152, Sir2A); assay: Plasmodium falciparum Sir2A binding compounds – biochemical, small-molecule microarray, 635 nm fluorescence, primary screen (AID 1098); settings: fluorescence 635 nm, higher = more signal;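 note: score merges spot fluorescence intensity with its signal-to-noise ratio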
[12] = probe aDKK1 binding to arrayed compounds – biochemical, biotinylated probe, 635/667 nm fluorescence, primary screen (AID 1099); settings: small-molecule microarray, higher = more signal;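 note: score merges 667nm spot fluorescence with signal to noise across triplicate slides; reference of the scale not given here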
[13] = probe aCHRDL2 binding to arrayed compounds – biochemical, biotinylated probe, 635/667 nm fluorescence, primary screen (AID 1100); settings: small-molecule microarray, higher = more signal
[14] = change in splice reporter luminescence, either direction, cell-based, HEK293, spliceosome inhibition project, primary screen (AID 1101); settings: HEK293 splicing luciferase reporter, 24 h, higher = more signal, called active from +8 up or from −8 down;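 note: HEK293 cells carrying a splicing-competent luciferase reporter gene; test concentration not given here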
[15] = biological target: Fibroblast growth factor 10 (Homo sapiens) (UniProt O15520); assay: compounds binding fibroblast growth factor 10 – biochemical, small-molecule microarray, 635 nm fluorescence, primary screen (AID 1102); settings: FGF10 binding, fluorescence 635 nm, higher = more signal
Sequence of Fibroblast growth factor 10 (Homo sapiens) (O15520 whole entry, looked up): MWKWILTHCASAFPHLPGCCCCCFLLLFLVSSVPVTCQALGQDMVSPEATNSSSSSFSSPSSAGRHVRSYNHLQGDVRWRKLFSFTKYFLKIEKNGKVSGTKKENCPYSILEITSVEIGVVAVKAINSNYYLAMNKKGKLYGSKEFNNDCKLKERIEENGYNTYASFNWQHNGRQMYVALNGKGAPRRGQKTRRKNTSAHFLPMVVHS

[16] = system: glycogen synthase kinase-3 (GSK3A per assay name; protocol says GSK3B); assay: compounds binding glycogen synthase kinase-3 – biochemical, small-molecule microarray, 635 nm fluorescence, GSK3A, primary screen (AID 1103); settings: fluorescence 635 nm, higher = more signal; note: the record names both GSK3A and GSK3B
[17] = biological target: Epidermal growth factor receptor (Homo sapiens) (UniProt P00533); assay: compounds binding epidermal growth factor receptor – biochemical, small-molecule microarray, 635 nm fluorescence, primary screen (AID 1104); settings: EGFR binding, higher = more signal;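 note: score merges 667 nm emission intensity with spot signal to noise over triplicate slides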
Sequence of Epidermal growth factor receptor (Homo sapiens) (P00533 whole entry, looked up): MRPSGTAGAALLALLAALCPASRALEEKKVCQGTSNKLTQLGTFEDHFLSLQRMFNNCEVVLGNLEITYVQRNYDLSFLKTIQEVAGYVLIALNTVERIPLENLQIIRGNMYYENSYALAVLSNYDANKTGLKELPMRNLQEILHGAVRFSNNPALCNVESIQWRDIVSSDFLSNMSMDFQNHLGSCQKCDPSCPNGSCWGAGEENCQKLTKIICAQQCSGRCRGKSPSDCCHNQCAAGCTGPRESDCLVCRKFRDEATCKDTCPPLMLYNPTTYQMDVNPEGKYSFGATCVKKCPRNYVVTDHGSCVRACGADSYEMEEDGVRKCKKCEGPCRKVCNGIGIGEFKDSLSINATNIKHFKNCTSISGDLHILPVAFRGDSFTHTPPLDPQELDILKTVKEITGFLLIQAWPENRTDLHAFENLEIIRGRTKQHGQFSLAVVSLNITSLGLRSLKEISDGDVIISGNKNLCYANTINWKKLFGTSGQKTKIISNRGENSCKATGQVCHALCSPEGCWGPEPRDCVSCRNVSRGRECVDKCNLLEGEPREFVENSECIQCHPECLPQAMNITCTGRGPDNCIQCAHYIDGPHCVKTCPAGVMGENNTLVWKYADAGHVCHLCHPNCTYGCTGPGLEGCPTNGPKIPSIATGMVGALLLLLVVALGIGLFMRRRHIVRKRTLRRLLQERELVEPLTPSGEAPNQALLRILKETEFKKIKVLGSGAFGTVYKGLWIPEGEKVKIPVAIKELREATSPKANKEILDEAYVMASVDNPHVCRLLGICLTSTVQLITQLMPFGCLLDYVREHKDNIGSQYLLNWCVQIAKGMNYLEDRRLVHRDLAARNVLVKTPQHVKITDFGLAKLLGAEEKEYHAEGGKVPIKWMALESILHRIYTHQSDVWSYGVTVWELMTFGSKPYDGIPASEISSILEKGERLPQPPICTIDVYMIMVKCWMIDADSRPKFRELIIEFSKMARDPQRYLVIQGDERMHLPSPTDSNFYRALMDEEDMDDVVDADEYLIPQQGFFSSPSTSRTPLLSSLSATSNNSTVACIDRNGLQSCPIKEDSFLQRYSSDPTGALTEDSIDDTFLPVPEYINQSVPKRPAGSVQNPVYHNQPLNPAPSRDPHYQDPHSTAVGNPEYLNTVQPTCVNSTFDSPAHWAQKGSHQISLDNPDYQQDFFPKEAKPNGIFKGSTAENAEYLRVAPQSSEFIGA

[18] = biological target: Follistatin-related protein 3 (Homo sapiens) (UniProt O95633); assay: compounds binding follistatin-related protein 3 – biochemical, small-molecule microarray, 635 nm fluorescence, primary screen (AID 1105); settings: FSTL3 binding, higher = more signal;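 note: score merges emission near 667 nm and signal to noise per printed spot across three slides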
Sequence of Follistatin-related protein 3 (Homo sapiens) (O95633 whole entry, looked up): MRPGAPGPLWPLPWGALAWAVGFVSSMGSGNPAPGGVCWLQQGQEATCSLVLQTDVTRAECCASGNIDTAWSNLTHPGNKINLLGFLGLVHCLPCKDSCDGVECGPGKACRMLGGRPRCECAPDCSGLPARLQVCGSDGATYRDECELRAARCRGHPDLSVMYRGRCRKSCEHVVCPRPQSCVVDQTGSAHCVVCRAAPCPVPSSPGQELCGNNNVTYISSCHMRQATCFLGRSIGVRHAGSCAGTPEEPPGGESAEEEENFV

[19] = biological target: Dickkopf-related protein 1 (Homo sapiens) (UniProt O94907); assay: small molecules binding DKK1 protein – biochemical, small-molecule microarray, 635 nm fluorescence scan, primary screen (AID 1106); settings: higher = more signal;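 note: score merges emission near 667 nm with signal to noise over three replicate slides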
Sequence of Dickkopf-related protein 1 (Homo sapiens) (O94907 whole entry, looked up): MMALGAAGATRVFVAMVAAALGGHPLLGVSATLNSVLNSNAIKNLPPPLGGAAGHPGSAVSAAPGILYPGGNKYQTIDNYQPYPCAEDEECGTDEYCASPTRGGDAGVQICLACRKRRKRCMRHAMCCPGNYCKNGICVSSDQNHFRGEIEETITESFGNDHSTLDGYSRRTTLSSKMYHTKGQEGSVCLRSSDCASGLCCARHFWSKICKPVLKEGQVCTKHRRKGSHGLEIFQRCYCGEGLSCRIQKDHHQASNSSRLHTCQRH

[20] = system: Inhibin beta A chain (activin A); assay: small molecules binding activin A – biochemical, small-molecule microarray, 635 nm fluorescence scan, primary screen (AID 1107); settings: INHBA, higher = more signal;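 note: mouse activin A protein probed at 4.33 µg/mL on printed slides; score merges bound-protein fluorescence near 667 nm with spot signal-to-noise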

SMILES | composite z-score [1] | z-score [2] | z-score [3] | z-score [4] | composite z-score [5] | z-score [6] | composite z-score [7] | composite z-score [8] | composite z-score [9] | composite z-score [10] | composite z-score [11] | composite z-score [12] | composite z-score [13] | z-score [14] | composite z-score [15] | composite z-score [16] | composite z-score [17] | composite z-score [18] | composite z-score [19] | composite z-score [20]
COC(=O)CC=C[C@@H](C)[C@@H](C=NO[C@@H](C)c1cn([C@H](CO)Cc2ccccc2)nn1)OC | 1.05 | -2.66 (inactive) | -2.01 (inactive) | -0.773 (inactive) | 0.579 | -0.673 (inactive) | -0.173 | 0.719 | 0.627 | -0.114 | 0.361 | -0.435 | -0.572 | -0.772 (inactive) | 0.229 | 0.165 | 0.523 | 0.31 | 0.498 | -0.163
COC(=O)[C@H]1O[C@@H](c2c(OC)c(OC)c(C)c(OC)c2OC)[C@H](C)[C@@H](O)[C@H]1C | 1.03 | 0.234 (inactive) | 0.346 (inactive) | -0.438 (inactive) | 0.964 | 0.196 (inactive) | -0.0131 | 0.585 | 1.1 | 0.0821 | 0.209 | 0.138 | 0.112 | -0.187 (inactive) | 0.798 | 0.824 | 0.0132 | 0.89 | 0.743 | -0.311
CCOC(=O)[C@H](Cc1ccccc1)NC(=O)CCC1CC(OC(=O)NCCc2ccc(F)cc2)CC2(CCCC(COC(=O)NCCc3ccc(Cl)cc3)O2)O1 (stereo not given in full) | 1.13 | 0.154 (inactive) | 1.04 (inactive) | 0.851 (inactive) | 1.83 | 0.822 (inactive) | -0.174 | 0.658 | 0.924 | -0.0687 | 0.54 | -0.0724 | -0.379 | -0.0219 (inactive) | 0.319 | 0.691 | 0.401 | 0.422 | 0.555 | 0.018
CO[C@@H]1COC(=O)[C@@H]2CCCN2C(=O)[C@@H](C)COC(=O)CC=C[C@H]1C | 1.41 | -0.414 (inactive) | 0.0992 (inactive) | -1.14 (inactive) | 0.882 | -0.152 (inactive) | -0.0438 | 1.18 | 0.943 | -0.0788 | 0.13 | -0.552 | -0.522 | -0.203 (inactive) | 0.959 | 1.28 | 0.598 | 0.993 | 1.12 | -0.282
COC(=O)CC=C[C@@H](C)[C@@H](C=NOC[C@H]1O[C@H](c2ccccc2)C=C[C@@H]1Oc1ccc(OC)cc1)NS(=O)(=O)c1ccc(C)cc1 | -1.27 | 0.0204 (inactive) | 0.321 (inactive) | -0.382 (inactive) | -0.744 | -0.513 (inactive) | -0.0785 | -0.882 | -0.939 | -0.195 | -0.611 | 0.0033 | 0.674 | 0.00198 (inactive) | -0.858 | -1.78 | -0.873 | -1.2 | -0.462 | 0.797
COc1cccc([C@H]2Oc3ccc(OC)cc3C(=NOC(C)CN3CCCCc4nc(C)c(C)cc43)[C@@H]2O)c1 (stereo not given in full) | 1.03 | -0.915 (inactive) | -1.19 (inactive) | -1.48 (inactive) | 1.45 | 1.25 (inactive) | 0.0344 | 0.0286 | 0.32 | 0.044 | -0.0106 | -0.151 | -0.223 | -0.49 (inactive) | 0.422 | -0.313 | 0.132 | 0.179 | 0.064 | 0.937
COC(=O)[C@H](C)NC(=O)CCC1CC(OC(=O)NCc2ccc3c(c2)OCO3)CC2(CCCC(COC(=O)NCC(c3ccccc3)c3ccccc3)O2)O1 (stereo not given in full) | 1.55 | -0.256 (inactive) | -0.58 (inactive) | -0.122 (inactive) | 2.65 | -0.502 (inactive) | -0.118 | 1.5 | 1.06 | 0.0004 | 0.848 | -0.33 | -0.845 | -0.845 (inactive) | 1.33 | 0.653 | 0.651 | 1.2 | 0.766 | -0.473
CCOC(=O)C1=NO[C@]2(C=C(Br)C3(OCCCO3)[C@H]3O[C@H]32)C1 | -0.365 | -0.658 (inactive) | -1.06 (inactive) | -0.155 (inactive) | 0.141 | 0.874 (inactive) | -0.244 | -0.519 | -0.862 | 0.0214 | -0.695 | -0.32 | -0.274 | 0.437 (inactive) | 0.18 | -0.512 | -0.203 | -0.425 | -0.123 | 0.549
O=C1[C@H]2[C@H]3[C@H](O)[C@H](O)CC(=NOC[C@@H](O)COCc4ccco4)[C@H]3CC[C@H]2C(=O)N1Cc1ccccc1 | 0.411 | -1.14 (inactive) | -1.05 (inactive) | -1.11 (inactive) | -1.71 | -0.518 (inactive) | -0.148 | 0.594 | -0.309 | -0.0973 | 0.467 | -0.49 | -0.964 | -0.907 (inactive) | 0.378 | 0.0077 | 0.522 | 0.404 | 0.901 | 0.764
C[C@@H](c1ccccc1)N1C(=O)[C@H]2[C@H]3[C@H](O)[C@H](O)CC(=O)[C@H]3CC[C@H]2C1=O | 0.157 | -0.394 (inactive) | -0.197 (inactive) | 0.134 (inactive) | 0.461 | 0.541 (inactive) | -0.0483 | 0.482 | 0.521 | -0.108 | -0.417 | -0.338 | -0.489 | 0.282 (inactive) | 0.526 | 0.523 | 0.202 | 0.548 | 0.491 | -0.0854
